According to PubChem BioAssay (NCI):
About 83,000 compounds went through this panel and 20% of them were active in at least one assay; those are over-represented in the sample as a whole.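 Plates (96-well) were seeded with cells, treated with compound at one concentration, and incubated for 48 hours before percent growth was determined.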 Values without a mark were called inactive. Active and inactive are the calls of the source. The calls were made as follows: active = growth percent below 10; inactive = the rest.

Tests used:
Assay in all cases: NCI-60 one-dose screen, 48 h (100 = growth as untreated, 0 = no growth, -100 = all killed)
Settings in all cases: 10 µM unless noted
HCT-15 colon = system: HCT-15 colon
HT29 colon = system: HT29 colon
SNB-75 CNS = system: SNB-75 CNS
SNB-19 CNS = system: SNB-19 CNS
U251 CNS = system: U251 CNS
PC-3 prostate = system: PC-3 prostate
SK-MEL-5 melanoma = system: SK-MEL-5 melanoma
UACC-62 melanoma = system: UACC-62 melanoma
LOX IMVI melanoma = system: LOX IMVI melanoma
SK-MEL-28 melanoma = system: SK-MEL-28 melanoma
SK-MEL-2 melanoma = system: SK-MEL-2 melanoma
EKVX NSCLC = system: EKVX NSCLC
SN12C renal = system: SN12C renal
UO-31 renal = system: UO-31 renal
TK-10 renal = system: TK-10 renal
ACHN renal = system: ACHN renal
CAKI-1 renal = system: CAKI-1 renal
A498 renal = system: A498 renal
CCRF-CEM leukemia = system: CCRF-CEM leukemia
MOLT-4 leukemia = system: MOLT-4 leukemia

`CN(C)CCCNc1nc2ccccc2c2c(=O)c3cc(F)ccc3sc12` was tested, and the growth (HCT-15 colon) was 17.7%, the growth (HT29 colon) was 4.32% (active) and the growth (SNB-75 CNS) was 65.6%. For the same compound, the growth (SNB-19 CNS) was 68.4%, the growth (U251 CNS) was 28.5% and the growth (PC-3 prostate) was 50.2%. The growth (SK-MEL-5 melanoma) was 72.6%, the growth (UACC-62 melanoma) was -53.8% (active) and the growth (LOX IMVI melanoma) was -95% (active). For the same compound, the growth (SK-MEL-28 melanoma) was -42.4% (active), the growth (SK-MEL-2 melanoma) was 87.3% and the growth (EKVX NSCLC) was 66.3%. For the same compound, the growth (SN12C renal) was 61.2%, the growth (UO-31 renal) was 24.9% and the growth (TK-10 renal) was 59.7%. For the same compound, the growth (ACHN renal) was 21.5%, the growth (CAKI-1 renal) was 8.81% (active) and the growth (A498 renal) was 26.6%. For the same compound, the growth (CCRF-CEM leukemia) was 10% (active) and the growth (MOLT-4 leukemia) was -11.2% (active).
With `COc1cc(CCCO)c(OC)c(OC)c1OC` the growth (HCT-15 colon) was 110%, the growth (HT29 colon) was 108% and the growth (SNB-75 CNS) was 86.9%. The growth (SNB-19 CNS) was 96.1%, the growth (U251 CNS) was 101% and the growth (PC-3 prostate) was 106%. The growth (SK-MEL-5 melanoma) was 109%, the growth (UACC-62 melanoma) was 94.8% and the growth (LOX IMVI melanoma) was 98.1%. For the same compound, the growth (SK-MEL-28 melanoma) was 109%, the growth (SK-MEL-2 melanoma) was 118% and the growth (EKVX NSCLC) was 105%. For the same compound, the growth (SN12C renal) was 99.6%, the growth (UO-31 renal) was 90.4% and the growth (TK-10 renal) was 109%. For the same compound, the growth (ACHN renal) was 106%, the growth (CAKI-1 renal) was 92.3% and the growth (A498 renal) was 83.6%. The growth (CCRF-CEM leukemia) was 108% and the growth (MOLT-4 leukemia) was 110%.
For `COc1cc(/C=C2\C(=O)Nc3ccc(Br)cc32)cc(OC)c1OC`, the growth (HCT-15 colon) was 38.6%, the growth (HT29 colon) was 24.4% and the growth (SNB-75 CNS) was 36.5%. It also gave a growth (SNB-19 CNS) of 81%, a growth (U251 CNS) of 51% and a growth (PC-3 prostate) of 60.4%. The growth (SK-MEL-5 melanoma) was 56.9%, the growth (UACC-62 melanoma) was 51.6% and the growth (LOX IMVI melanoma) was 57.2%. For the same compound, the growth (SK-MEL-28 melanoma) was 80.2%, the growth (SK-MEL-2 melanoma) was 84% and the growth (EKVX NSCLC) was 72.2%. The growth (SN12C renal) was 80.9%, the growth (UO-31 renal) was 54.7% and the growth (TK-10 renal) was 82.5%. It also gave a growth (ACHN renal) of 79.1%, a growth (CAKI-1 renal) of 42.1% and a growth (A498 renal) of 55.7%. The growth (CCRF-CEM leukemia) was 72.8% and the growth (MOLT-4 leukemia) was 63.6%.
For `COc1cc(/C=C/C(=O)/C=C/c2cc(OC)c3c(c2OC)OCO3)c(OC)c2c1OCO2`, the growth (HCT-15 colon) was 31.9%, the growth (HT29 colon) was 68.5% and the growth (SNB-75 CNS) was 33.4%. The growth (SNB-19 CNS) was 55.4%, the growth (U251 CNS) was 11.5% and the growth (PC-3 prostate) was 41%. For the same compound, the growth (SK-MEL-5 melanoma) was 45.1%, the growth (UACC-62 melanoma) was 25.5% and the growth (LOX IMVI melanoma) was 32.9%. It also gave a growth (SK-MEL-28 melanoma) of 55.6%, a growth (SK-MEL-2 melanoma) of 28.1% and a growth (EKVX NSCLC) of 87.7%. It also gave a growth (SN12C renal) of 30.4%, a growth (UO-31 renal) of 57.3% and a growth (TK-10 renal) of 12.9%. It also gave a growth (ACHN renal) of 25.5%, a growth (CAKI-1 renal) of 29.7% and a growth (A498 renal) of 43%. For the same compound, the growth (CCRF-CEM leukemia) was 26.5% and the growth (MOLT-4 leukemia) was 18.7%.
`O=C1CN(CCN2CC(=O)N(Cc3ccccc3)C(=O)C2)CC(=O)N1Cc1ccccc1` was tested, and the growth (HCT-15 colon) was 113%, the growth (HT29 colon) was 108% and the growth (SNB-75 CNS) was 88%. For the same compound, the growth (SNB-19 CNS) was 107%, the growth (U251 CNS) was 100% and the growth (PC-3 prostate) was 93.9%. For the same compound, the growth (SK-MEL-5 melanoma) was 100%, the growth (UACC-62 melanoma) was 103% and the growth (LOX IMVI melanoma) was 96.3%. For the same compound, the growth (SK-MEL-28 melanoma) was 107%, the growth (SK-MEL-2 melanoma) was 106% and the growth (EKVX NSCLC) was 99.2%. It also gave a growth (SN12C renal) of 98.6%, a growth (UO-31 renal) of 76.3% and a growth (TK-10 renal) of 111%. The growth (ACHN renal) was 106%, the growth (CAKI-1 renal) was 92.8% and the growth (A498 renal) was 89.7%. For the same compound, the growth (CCRF-CEM leukemia) was 94.3% and the growth (MOLT-4 leukemia) was 92.3%.
For `CCCSc1nc2ccc(C)cc2cc1/C=[N+](\[O-])c1ccccc1`, the growth (HCT-15 colon) was 11.5%, the growth (HT29 colon) was 10% (active) and the growth (SNB-75 CNS) was 21.4%. It also gave a growth (SNB-19 CNS) of 37.2%, a growth (U251 CNS) of 12.8% and a growth (PC-3 prostate) of 23.1%. It also gave a growth (SK-MEL-5 melanoma) of 27.6%, a growth (UACC-62 melanoma) of 31.3% and a growth (LOX IMVI melanoma) of 19%. It also gave a growth (SK-MEL-28 melanoma) of 48.3%, a growth (SK-MEL-2 melanoma) of 68.8% and a growth (EKVX NSCLC) of 80.6%. The growth (SN12C renal) was 26.1%, the growth (UO-31 renal) was 44.7% and the growth (TK-10 renal) was 89.5%. For the same compound, the growth (ACHN renal) was 49.2%, the growth (CAKI-1 renal) was 70.5% and the growth (A498 renal) was 74.6%. It also gave a growth (CCRF-CEM leukemia) of 11.2% and a growth (MOLT-4 leukemia) of 27.2%.
`COC(=O)/C=C1\S/C(=N\Nc2ccc([N+](=O)[O-])cc2[N+](=O)[O-])N(C2CCCCC2)C1=O` gave a growth (HCT-15 colon) of 11%, a growth (HT29 colon) of 26.7% and a growth (SNB-75 CNS) of 51.4%. It also gave a growth (SNB-19 CNS) of 51.3%, a growth (U251 CNS) of 25.8% and a growth (PC-3 prostate) of 18.4%. For the same compound, the growth (SK-MEL-5 melanoma) was 82.4%, the growth (UACC-62 melanoma) was 38.7% and the growth (LOX IMVI melanoma) was 72.4%. For the same compound, the growth (SK-MEL-28 melanoma) was 86.5%, the growth (SK-MEL-2 melanoma) was 90.5% and the growth (EKVX NSCLC) was 78.5%. The growth (SN12C renal) was 21.6%, the growth (UO-31 renal) was 19.2% and the growth (TK-10 renal) was 60.2%. For the same compound, the growth (ACHN renal) was 42.3%, the growth (CAKI-1 renal) was 57.1% and the growth (A498 renal) was 63.1%. For the same compound, the growth (CCRF-CEM leukemia) was 17.9% and the growth (MOLT-4 leukemia) was 42.7%.
